High-throughput results as filed in PubChem BioAssay.
A selection: hits, their analogues and other compounds. The true share with any hit is near 10%.
PNC assembly inh – perinucleolar compartment assembly inhibition; PC3M PTB-GFP, PNC prevalence imaging, 16 h; hits give low values; 3.1% of 140,000 active; activity change (PNC), negative = inhibition, % at 10 µM;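 active means readout at or below -70, meaning at least 70% loss of cells showing the perinucleolar compartment, a nuclear body marking cancer cells; inconclusive means readout between -30 and a set limit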;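 further: plate controls were DMSO wells for no effect and camptothecin positive control wells for full effect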
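Read-out is percentage of cells bearing a perinucleolar compartment, from automated 20x imaging of fixed, Hoechst-stained PC3M PTB-GFP cells. Cells were seeded 4 h, then exposed 16 h to compound (23 nl of library stock) in duplicate plates.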
HPGD block – blocks human HPGD enzyme activity; P15428; purified HPGD, NADH fluorescence kinetic, PGE2 substrate; Potency, µM, without a hit: top-dose activity change, negative = inhibition, actives largely listed as inhibitors; 4.3% of 150,000 active; further: potency means the concentration at half of the fitted maximal effect
Target sequence (P15428 whole entry, looked up): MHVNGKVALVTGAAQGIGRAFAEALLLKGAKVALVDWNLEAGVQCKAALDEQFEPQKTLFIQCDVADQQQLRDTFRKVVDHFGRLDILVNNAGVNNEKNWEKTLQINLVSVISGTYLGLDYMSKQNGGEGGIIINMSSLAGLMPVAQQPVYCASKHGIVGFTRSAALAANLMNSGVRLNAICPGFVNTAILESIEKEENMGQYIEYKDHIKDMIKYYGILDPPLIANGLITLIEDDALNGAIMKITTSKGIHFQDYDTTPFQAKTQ
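20 nM HPGD preincubated 15 min at room temperature with compound in 50 mM Tris-HCl pH 8, 0.01% Tween 20. Started with 1 mM NAD+ and 30 uM prostaglandin E2; NADH fluorescence (360/450 nm) read 5 times over 30-s intervals, last minus first.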
Luc counter – Kinase-Glo luciferase inhibition (counter-screen). Kinase-Glo luciferase, ATP luminescence, 8 min. AID 1379. Q27757. 0.28% of 200,000 active. Potency, µM (titrated, usually from 38.3 µM), for the others: at the top dose activity change, negative = inhibition, most hits filed as inhibitors; active means well fitted inhibition curve with a large enough effect; inconclusive means small, poorly fitted or top-dose-only effect; further: potency means the concentration at half of the fitted maximal effect; nearly all actives have a fitted effect of over 60% in size
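Recombinant Kinase-Glo luciferase, 10 uM ATP (linear range), luciferin; imidazole pH 7.2 / KCl / MgCl2 / Tween / BSA buffer; 8 min RT; luminescence.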
ALDH1A1 inh – inhibitors of human aldehyde dehydrogenase 1A1; AID 1030; P00352; Potency, µM (series often up to 75.3 µM), for inactives: top-dose activity, negative = inhibition, usual class: inhibitors; 7.3% of 220,000 active; Purified ALDH1A1, NADH fluorescence, propionaldehyde substrate;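 further: potency means the concentration at half of the fitted maximal effect; plate controls were no enzyme wells and a reference inhibitor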
LMNA splice mod – LMNA splicing modulation; HeLa LMNA splicing GFP/RFP minigene ratio, 48 h; Potency, µM (series often up to 46.1 µM), for inactives: at the top dose ratio change, negative = inhibition, usual class: inhibitors; 0.01% of 200,000 active; active means well fitted inhibition curve with a large enough effect in the signal ratio, with a control signal flat, not every such curve was filed as active; inconclusive means small, poorly fitted or top-dose-only effect, or effect the other way, or a change in a side signal; the % refers to the signal ratio; further: potency means the concentration at half of the fitted maximal effect
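Read-out is the ratio of GFP to DsRed2 object intensity, acquired by 488 nm laser-scanning cytometry on HeLa lamin A-EGFP minigene reporter cells. Compound incubation 48 hrs at 37 °C in Opti-MEM with 2% FBS; DMSO 0.5% final.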
The depositor's hits bear a star; ? = inconclusive; . = not tested or not shown; [ ] = dose if it differs, or a comment. Unless noted, the call rests on the fitted dose curve; in most records, active means well fitted inhibition curve with a large enough effect (not every such curve was filed as active); inconclusive means small, poorly fitted or top-dose-only effect, or another doubt; inactive means no such curve, though single readings can be large or run the other way. Unless noted, on the % scale 0 is the no-effect control and ±100 the full control effect.

SMILES | PNC assembly inh | HPGD block | Luc counter | ALDH1A1 inh | LMNA splice mod
Cc1nc(N2CCOCC2)c2nc(-c3ccccc3)n(CCN3CCOCC3)c2n1 | . | ? | -6% | ? | .
O=C(Nc1cc(S(=O)(=O)N2CCOCC2)ccc1O)c1ccc2c(c1)S(=O)(=O)c1ccccc1C2=O | . | . | 2% | 1.1µM* | -3%[46 µM]
CSc1ccc(OC2CCCCC2NS(=O)(=O)c2ccccc2)cc1 (centres undefined) | -14 | -14% | -2% | 1.3µM* | ?
O=C(NCc1ccco1)C1CCN(C(=O)c2cc3sccc3n2Cc2ccc(F)cc2)CC1 | ? | -14% | 1% | 4.5µM* | ?
Cn1nnnc1SCC(=O)Nc1cccc([N+](=O)[O-])c1 | . | . | 3% | ? | 14%[46 µM]
CC(=O)COc1cc(C)cc2oc(=O)cc(-c3ccccc3)c12 | . | . | -1% | 2.2µM* | 7%[46 µM]
Cc1ccc(S(=O)(=O)N/N=C/c2c(F)cccc2Cl)cc1 | -2 | -9% | 7% | 28µM* | -24%
Cc1cc(C)cc(OC(=O)c2cc(-c3ccc(Cl)cc3)on2)c1 | . | . | . | . | 34%[46 µM]
O=C(c1ccc(NC(=S)Nc2ccc(Cl)c(Cl)c2)cc1)N1CCCC1 | 16 | 11µM* | 1% | ? | -14%
CCn1cc(S(=O)(=O)c2cccc(C)c2)c(=O)c2cc(F)c(N3CCCC(C)C3)cc21 (centres undefined) | . | . | . | . | -3%[46 µM]
CCn1c(SCC(=O)c2ccc(NS(=O)(=O)c3ccccc3)cc2)nnc1-c1cccs1 | 7 | 22µM* | 3% | ? | -4%
CC(C)CCNC(=O)C(c1ccc(O)cc1)N(Cc1cccs1)C(=O)C1COc2ccccc2O1 (centres undefined) | -11 | -4% | 0% | -1% | ?
CC[n+]1ccc(/C=C/c2ccc(N(C)C)cc2)c2ccccc21 | . | . | ? | 22µM* | ?
O=C(CC(SCCO)c1ccc2c(c1)OCO2)c1cccs1 (centres undefined) | -112* | -13% | 10% | 10% | ?
COc1ccc(-n2c(=O)/c(=C\c3cccs3)s/c2=C(/C#N)C(=O)N2CCN(C)CC2)cc1 | . | . | -4% | 7.1µM* | .
COCC(=O)N1CCC[C@@]2(CCN(c3ccccn3)C2)C1 | . | -24% | -3% | ? | .
COc1ccc(C2C(C(C)=O)=C(O)C(=O)N2c2cccnc2)c(OC)c1 (centres undefined) | ? | ? | 0% | 32µM* | -10%
COc1ccc(N2CC(NC(=O)/C=C\c3ccccc3)CC2=O)cc1OC (centres undefined) | . | . | . | . | -2%[46 µM]
N#Cc1cccc(NC(=O)N2CCC3(CC2)CCN(C(=O)c2cccc(F)c2)CC3)c1 | . | 3% | -1% | -3% | .
O=C(c1cnc(-c2ccc(Cl)cc2)s1)c1ccc(Cl)cc1Cl | 62 | 35µM* | 1% | -5% | 2%
CNc1oc(Cc2ccccc2)nc1S(=O)(=O)c1ccccc1 | -13 | -3% | 2% | 25µM* | -1%
Cc1ccccc1C(=O)Nc1nnc(SCc2cc(=O)c3c(C)ccc(C)c3[nH]2)s1 | . | . | . | . | -6%[46 µM]
O=C(CC1N=C2c3ccccc3N=C(SCc3ccccc3Cl)N2C1=O)NCCc1ccccc1 (centres undefined) | . | . | . | . | -16%[46 µM]
O=C(CNC(=S)N(Cc1ccccc1F)C1CCCCC1)NC1CC1 | 9 | -6% | -5% | 13µM* | 4%
CSc1nc(O)c(/C=C2\C=Nc3ccccc32)[nH]1 | -4 | ? | 6.3µM* | ? | -6%
SMILES | PNC assembly inh | HPGD block | Luc counter | ALDH1A1 inh | LMNA splice mod
CCOC(=O)CNC(=O)CSc1nnc(SCC(=O)NCC(=O)OCC)s1 | 11 | ? | -5% | 0.25µM* | 4%
Fc1ccc(NC(=S)N2N=CCC2c2ccccc2)cc1 (centres undefined) | -15 | -13% | -28% | 7.1µM* | 21%
Cc1c(NC(=S)N/N=C\c2ccccc2O)c(=O)n(-c2ccccc2)n1C | -8 | ? | -1% | 1% | -13%
Cc1nc(N2CCCC2)c2c(C(=O)Nc3cccc(Cl)c3C)c(C)oc2n1 | . | . | . | . | -10%[46 µM]
Cc1ccc(Cn2nnc3c(=O)[nH]c(C4CCCN(C(=O)Nc5ccc(F)cc5F)C4)nc32)cc1 (centres undefined) | 27 | -20% | -3% | ? | 10%
CC(=O)c1ccc(NC(=O)Cn2c(-n3nc(C)cc3C)nc(C)cc2=O)cc1 | . | . | . | . | -20%[46 µM]
Cc1cnc(CNc2ncncc2-c2ccccc2C(F)(F)F)cn1 | . | ? | -1% | ? | -4%
Cc1ccc(CNC(=O)c2cc(S(=O)(=O)N3CCCCC3)cn2C)cc1 | . | . | . | . | -16%[46 µM]
CC(C)(C)OC(=O)NCc1nc(N)n[nH]1 | -100* | -12% | -2% | 17% | -12%
Cn1c(=O)n(C)c2cc(CNCc3ccc(F)cc3)ccc21 | . | . | . | . | 13%[46 µM]
